Screens as filed in PubChem BioAssay.
Sampled rows, rich in hits. Any-hit rate of the full collection: about 10%.
BAZ2B inh: inhibitors of human BAZ2B bromodomain. Q9UIF8. AID 504333. AlphaScreen BAZ2B-H3K14Ac peptide displacement. 360,000 tested, 4.4% active. Potency, µM (series often up to 114 µM), for inactives: at the top dose activity change, negative = inhibition, actives largely listed as inhibitors; further: potency means the concentration at half of the fitted maximal effect; on the % scale 0 is the no-effect control and ±100 the full control effect; nearly all actives have a fitted effect of over 60% in size
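Multi-concentration screen (max 110 uM) measuring displacement of acetylated histone H3 peptide from BAZ2B by AlphaScreen, using 50 nM protein, 50 nM peptide and 10 ug/mL streptavidin donor plus Ni-chelate acceptor beads.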
HP1b chromo inh: blocks HP1-beta chromodomain binding to methylated histone tails | P83916 | AlphaScreen HP1-beta / biotin-H3K9me3 peptide binding | Potency, µM (top dose mostly 114 µM), without a hit: at the highest dose activity change, negative = inhibition, actives largely listed as inhibitors | 390,000 tested, 0.56% active | AID 540317; further: potency means the concentration at half of the fitted maximal effect; nearly all actives have a fitted effect of over 70% in size
Target sequence (P83916 whole entry, looked up): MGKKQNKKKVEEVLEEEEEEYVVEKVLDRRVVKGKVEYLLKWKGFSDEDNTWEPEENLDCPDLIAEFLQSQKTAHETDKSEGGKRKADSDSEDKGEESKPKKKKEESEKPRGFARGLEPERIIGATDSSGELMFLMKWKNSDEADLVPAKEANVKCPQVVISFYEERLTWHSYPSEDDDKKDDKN
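HP1-beta protein (50 nM final) preincubated 30 min at room temperature with biotinylated H3(1-18)K9me3 peptide (50 nM) in PBS pH 7.4, 0.01% Tween-20, then compound added for 30 min. AlphaScreen streptavidin donor/nickel chelate acceptor beads (10 ug/mL final), 30 min dark, luminescence read.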
JMJD2A Tudor: JMJD2A Tudor domain (human) inhibition; O75164; AlphaScreen JMJD2A-Tudor / H3K4me3 peptide binding; Potency, µM (titrated, usually from 114 µM), for inactives: at the highest dose activity change, negative = inhibition, actives largely listed as inhibitors; 390,000 tested, 4.4% active; AID 504339; further: potency means the concentration at half of the fitted maximal effect; on the % scale 0 is the no-effect control and ±100 the full control effect; nearly all actives have a fitted effect of over 50% in size
Six1-Eya2 blk: Six1/Eya2 interaction inhibition; Q15475+O00167; AlphaScreen GST-Six1/His-Eya2 binding, biochemical; active compounds read low; activity change, % (concentration not given with the values); 360,000 tested, 0.56% active; AID 651725; in the data active means activity change below about -65%; inconclusive means mostly about -30% to -63%; further: on the % scale 0 is the no-effect control and ±100 the full control effect
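Six1/Eya2 binding was read as AlphaScreen signal after compounds were pinned into GST-Six1 plus His-tagged Eya2 (5X stock 250/500 nM) in pH 8.0 Tris/NaCl/TCEP buffer, beads added, then incubated 1 h, 37 C, dark.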
G9a block: blocks human histone lysine methyltransferase G9a; Q96KQ7; G9a H3K9 monomethylation, AlphaScreen, 2 h; Potency, µM (highest dose often 102 µM), for inactives: at the top dose activity, negative = inhibition, usual class: inhibitors; 350,000 tested, 8.8% active; further: potency means the concentration at half of the fitted maximal effect; on the % scale 0 is the no-effect control and ±100 the full control effect; nearly all actives have a fitted effect of over 75% in size
Target sequence (Q96KQ7 913-1193 limits assumed): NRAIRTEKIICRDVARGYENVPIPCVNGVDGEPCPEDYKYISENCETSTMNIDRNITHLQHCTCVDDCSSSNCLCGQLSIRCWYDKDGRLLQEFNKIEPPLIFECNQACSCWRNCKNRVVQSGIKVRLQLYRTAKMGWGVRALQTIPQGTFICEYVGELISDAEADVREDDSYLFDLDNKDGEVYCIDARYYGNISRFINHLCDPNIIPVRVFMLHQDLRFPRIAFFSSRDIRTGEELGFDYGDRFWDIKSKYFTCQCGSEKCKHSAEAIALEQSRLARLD
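Quantitative HTS format: methyltransferase activity on a biotin-tagged H3K9 peptide is measured by AlphaScreen, using a rabbit anti-monomethyl-H3K9 antibody with streptavidin donor and anti-IgG acceptor beads. Final levels are 20 nM enzyme, 500 nM peptide, 20 uM SAM; 2 h RT.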
CtBP-E1A inh: CtBP/E1A binding inhibition; 340,000 tested, 0.49% active; AlphaScreen GST-E1A/His-CtBP binding, 1536-well; active compounds read low; activity change, % (concentration not given with the values); in the data active means activity change below about -65%; inconclusive means mostly about -30% to -63%; further: on the % scale 0 is the no-effect control and ±100 the full control effect
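GST-E1A and His-tagged CtBP (125 nM each as 5X stock) were preincubated with pin-transferred compound for 2 h at 37 °C in the dark, then glutathione donor and nickel acceptor beads were added for 1 h before AlphaScreen reading.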
* hit, by the source's call; [ ] = another dose, or the depositor's remark. Unless noted, the call rests on the fitted dose curve; in most records, active means well fitted inhibition curve with a large enough effect; inconclusive means small, poorly fitted or top-dose-only effect; inactive means no such curve, though single readings can be large or run the other way.

Screening CC1CCCCN1S(=O)(=O)c1ccc(C(=O)Nc2nnc(-c3ccccn3)o2)cc1 (stereo unspecified) returned HP1b chromo inh 41.1%, JMJD2A Tudor -30.1%, Six1-Eya2 blk -7.5, G9a block -25.3% and CtBP-E1A inh -2.1.
Screening COc1ccc(-n2ccnc(NCc3ccccc3OC)c2=O)cc1 returned BAZ2B inh inconclusive, HP1b chromo inh -2.3%, JMJD2A Tudor -14.3% and G9a block -35.6%[59 µM].
`O=C(O)/C=C/c1ccc(S(=O)(=O)Nc2ccc(OCc3ccccc3)cc2)cc1` gave BAZ2B inh -28.1%, HP1b chromo inh 27.0%, JMJD2A Tudor -10.9%, Six1-Eya2 blk -8.7 and G9a block 16.7%[59 µM].
For COc1ccccc1N1C(=O)CC(Sc2nc(C)cc(C)n2)C1=O (stereo unspecified) the results were BAZ2B inh 2.3%, HP1b chromo inh 31.9%, JMJD2A Tudor -16.3%, Six1-Eya2 blk 5.6, G9a block -6.2%[59 µM] and CtBP-E1A inh 8.4.
Screening CCn1nc(C(=O)Nc2ccc(S(=O)(=O)Nc3nccs3)cc2)c2ccccc2c1=O returned BAZ2B inh inconclusive, HP1b chromo inh -4.5%, JMJD2A Tudor -19.2%, Six1-Eya2 blk -9.7, G9a block inconclusive and CtBP-E1A inh -12.0.
For Cc1cccc(NC(=O)c2c(NC(=O)c3ccccc3)sc3c2CCC3)c1 the results were BAZ2B inh -0.6%, HP1b chromo inh 107.7%, JMJD2A Tudor 21.2% and G9a block 35.8%[59 µM].
Screening O=C(c1ccccc1Oc1ccccc1)N1CCN(c2ccccc2)CC1 returned BAZ2B inh 9.8%, HP1b chromo inh -24.3%, JMJD2A Tudor -35.7%, Six1-Eya2 blk -3.7, G9a block 39.8µM* and CtBP-E1A inh -7.7.
O=[N+]([O-])c1ccc(/C=C/C2=NN(c3ccccc3)C(c3ccco3)C2)cc1 (stereo unspecified) was read as BAZ2B inh 50.1µM*, HP1b chromo inh -19.8%[57 µM], JMJD2A Tudor inconclusive, Six1-Eya2 blk -11.9, G9a block 22.4µM* and CtBP-E1A inh -7.5.
COc1ccc(NC(=O)c2cc3c([nH]c2=O)CC(c2ccccc2)CC3=O)cc1 (stereo unspecified) was read as BAZ2B inh 0.8%, HP1b chromo inh 42.7%, JMJD2A Tudor 12.6% and G9a block 4.3%[12.7 µM].
COc1ccc(CNc2ncc(-c3ccccc3)n2C)c2ccccc12 was read as BAZ2B inh 50.1µM*, HP1b chromo inh inconclusive, JMJD2A Tudor 17.8µM*, Six1-Eya2 blk -20.2 and CtBP-E1A inh -7.0.
For COc1cc(OC)nc(Oc2ccccc2/C=N/O)n1 the results were HP1b chromo inh 11.8%, JMJD2A Tudor 44.7µM* and Six1-Eya2 blk 0.4.
For CC1(C)Cc2c(sc(NC(=O)C(=O)NCCCN3CCOCC3)c2C#N)CO1 the results were BAZ2B inh -19.6%, HP1b chromo inh 22.3%, JMJD2A Tudor 2.3%, Six1-Eya2 blk 6.1 and G9a block 22.4µM*.
COc1ccc(/C=N/Nc2cc(N(C)C)nc(N(C)C)n2)cc1 was read as BAZ2B inh 50.1µM*, HP1b chromo inh inconclusive, JMJD2A Tudor inconclusive, Six1-Eya2 blk -22.1, G9a block 4.47µM* and CtBP-E1A inh -15.7.
For CCC(c1nnnn1-c1ccc2c(c1)OCCO2)N1CCN(c2cccc(C)c2C)CC1 (stereo unspecified) the results were Six1-Eya2 blk -8.4 and CtBP-E1A inh -13.5.
`Oc1ccc2ccccc2c1C=NC1CCCCC1` gave BAZ2B inh inconclusive, HP1b chromo inh -27.4%, JMJD2A Tudor -30.6%, Six1-Eya2 blk -8.8, G9a block 8.91µM* and CtBP-E1A inh 0.2.
CCCCC(=O)NCCc1c(Cc2ccccc2)[nH]c2ccccc12 was read as G9a block 12.6µM*.
`CCc1ccc(NC(=O)CC2C(=O)N(c3ccc(C)cc3)C(=O)N2C2CCCC2)cc1` (stereo unspecified) gave BAZ2B inh -4.9%, HP1b chromo inh 17.1%, JMJD2A Tudor -1.3% and G9a block 11.3%[59 µM].
For CN(C)CCN=Cc1c(O)n(Cc2ccc3c(c2)OCO3)c(=O)c2ccccc12 the results were BAZ2B inh inconclusive, HP1b chromo inh -27.9%, JMJD2A Tudor inconclusive, Six1-Eya2 blk -14.5, G9a block 50.1µM* and CtBP-E1A inh 23.9.
